Compound activity (PubChem BioAssay)
Rows were chosen to be rich in hits. Some 2.4% of all compounds tested hit in one or more screens of this group.
INS promoter inh: inhibitors of insulin promoter-driven GFP, primary screen, imaging, TRM-6 cells (human fetal islet line), eGFP reporter, cell count. reporter expression induced with tamoxifen. inhibition, % at 2 µM. actives 0.9% (n = 130,000). AID 1273, 2008;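 active = inhibition above the mean plus 3 SD, with well images judged a real hit on visual review, cut at about 60% in these data, passing the limit was not always enough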
EP2 modulator: EP2 receptor modulators, cAMP readout, primary screen, cell-based, HTRF cAMP, PGE2 stimulation. Prostaglandin E2 receptor EP2 subtype (Homo sapiens), P43116. EP2-expressing cells, cAMP HTRF FRET, PGE2 co-stimulation. actives 0.83% (n = 260,000). induction, % at 25 µM;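 active = compounds whose cAMP rise, as percent of the full-agonist control response, exceeds 60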;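 note: rat C6 glioma line stably carrying human EP2 under a CMV promoter; the protocol text gives 20 µM as final concentration; 100% = response of wells given 1 µM PGE2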
Target sequence (P43116 whole entry, looked up): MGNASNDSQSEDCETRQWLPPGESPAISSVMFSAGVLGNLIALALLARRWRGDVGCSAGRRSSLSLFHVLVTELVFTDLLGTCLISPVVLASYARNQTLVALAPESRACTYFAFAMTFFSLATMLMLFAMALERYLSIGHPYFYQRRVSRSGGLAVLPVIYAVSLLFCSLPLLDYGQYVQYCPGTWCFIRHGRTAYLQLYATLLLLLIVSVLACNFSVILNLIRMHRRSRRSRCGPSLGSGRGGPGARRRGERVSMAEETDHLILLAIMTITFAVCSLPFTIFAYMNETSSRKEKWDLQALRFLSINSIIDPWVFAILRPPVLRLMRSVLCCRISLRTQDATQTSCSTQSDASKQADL
S1P4 antag: S1P4 receptor antagonists, primary screen, cell-based | actives 0.26% (n = 220,000) | Sphingosine 1-phosphate receptor 4 (Homo sapiens), O95977 | inhibition, % at 4.98 µM | S1P4-expressing cells, antagonist mode, reporter read-out; in the data active = inhibition above about 29%;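 note: 0% = wells stimulated with agonist and 100% = vehicle wells without agonist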
S1P4 agonist: S1P4 receptor agonists, primary screen, cell-based; S1P4-expressing cell line, agonist reporter assay; actives 0.35% (n = 220,000); activation, % at 4.98 µM; in the data active = activation above about 11%;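 note: 0% = DMSO vehicle and 100% = reference agonist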
EP2 antag: human EP2 receptor antagonists, primary screen, TR-FRET cAMP, C6 glioma cells | C6 glioma cells expressing human EP2; cells stimulated with saturating PGE2 | actives 0.52% (n = 260,000) | AID 1422, 2008 | inhibition, % at 25 µM;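 active = percent inhibition above 40 after rounding to a whole number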;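 note: rat C6 glioma host cells with rolipram phosphodiesterase inhibitor present; the protocol text gives 20 µM as final concentration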
S1P3 antag-1: S1P3 receptor antagonists, primary screen, cell-based; actives 0.27% (n = 170,000); Sphingosine 1-phosphate receptor 3 (Homo sapiens), Q99500; CHO S1P3 NFAT-BLA reporter, FRET fluorescence, antagonist mode; inhibition, % at 4.98 µM; AID 485, 2006;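 active = inhibition above the plate cutoff, the mean inhibition of test wells on that plate plus 3 SD, cut at about 28% in these data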;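 note: cells challenged with S1P at its EC80 of 0.8 µM; blue over green emission ratio from cleaved BLA substrate after 4 h stimulation; 0% = S1P-stimulated wells and 100% = unstimulated DMSO-only wells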
S1P3 antag-2: S1P3 receptor antagonists, retest, confirmation, cell-based | AID 1429, 2008 | actives 30% (n = 240) | inhibition, % at 4.98 µM | shares compounds with S1P3 antag-1 | CHO S1P3 NFAT-BLA reporter, FRET, antagonist mode;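 active = inhibition above the hit threshold that was computed for the earlier primary screen, cut at about 30% in these data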;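 note: 0% = S1P-stimulated wells and 100% = unstimulated DMSO-only wells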
An asterisk follows results filed as active; i = inactive; · = no result given.

SMILES	INS promoter inh	EP2 modulator	S1P4 antag	S1P4 agonist	EP2 antag	S1P3 antag-1	S1P3 antag-2
COc1ccc(-c2ccc3c(c2)c2c4n3CCNC4CCC2)cc1 (stereo unspecified)	·	-13.3	·	·	9.3	·	·
Cc1cccc(OCC(=O)Nc2ccc3c(c2)nc(CN2CCCCC2)n3C)c1	·	0.2	-17.0	-0.8	2.5	30.5*	-10.9
COc1ccccc1NC(=O)N(Cc1cc2cc(OC)c(OC)cc2[nH]c1=O)C1CCCC1	·	23.5	·	·	10.8	·	·
CCOc1cc(S(=O)(=O)NCc2ccncc2)ccc1Cl	11.6	-17.2	-10.9	-0.1	8.2	28.9*	19.8
Cc1ccc(C)c(S(=O)(=O)N/N=C/c2ccc(N3CCOCC3)cc2)c1	·	-3.0	-7.6	0.6	3.5	30.0*	-9.0
CCOC(=O)C(C)Oc1cccc2c(=O)n(CC(=O)NCc3ccc(F)cc3)ccc12 (stereo unspecified)	·	-6.6	-5.5	1.9	5.2	34.9*	8.2
CCn1c(N2CCC(C(=O)Nc3ccc(OC)nc3)CC2)nc2ccccc21	·	-21.5	·	·	·	·	·
Cc1cc(-c2nc(-c3ccc(C(C)(C)C)cc3)no2)no1	·	-5.3	9.6	1.6	5.7	3.0	·
Cc1cccc(Cn2nc(C(C)(C)C)cc2C(=O)Nc2ccc(F)cc2)c1	·	21.4	3.7	0.5	5.0	36.5*	52.9*
Cc1nc2ccc(NC(=O)c3ccc(Cl)c(S(=O)(=O)N(C)c4ccccc4)c3)cc2s1	-46.1	-30.2	-13.7	1.3	13.3	10.7	·
Cc1ccc(NC(=O)C(OC(=O)c2ccc(F)cc2)c2ccccc2)cc1Cl (stereo unspecified)	·	22.8	-4.1	-0.8	6.8	35.5*	54.5*
COc1ccc(NC(=O)CC2C(=O)N(Cc3ccccc3)C(=S)N2CCN2CCOCC2)cc1 (stereo unspecified)	-333.3	-31.7	7.1	-0.8	4.7	-8.4	·
Cc1ccc(NC(=O)c2sc3nc(C)cc(C)c3c2N)c(C)c1	·	-2.8	·	·	6.5	·	·
Cc1ccc(S(=O)(=O)N(Cc2cccs2)Cc2cc3cccc(C)c3[nH]c2=O)cc1	·	-39.4	·	·	7.3	·	·
O=C(Nc1ccc(OC(F)F)c(Cl)c1)C(c1ccccc1)c1ccccc1	·	20.4	5.9	-1.6	4.7	50.5*	59.3*
Cc1nc2ccc(NC(=O)c3cc(S(=O)(=O)N(C)c4ccccc4)ccc3Cl)cc2s1	30.8	-8.9	-6.8	4.1	11.0	30.5*	10.4
C[C@H](N)Cn1nnn(-c2ccccc2)c1=O	·	-63.0	·	·	9.9	·	·
COC(=O)c1sccc1NC(=O)c1ccc(OC)cc1OC	30.0	41.3	0.0	1.1	4.3	7.1	·
CCc1ccc(N(CC(=O)N2CCCCC2)S(C)(=O)=O)cc1	·	-3.3	·	·	8.5	·	·
C=CCN1C(=O)C(CC(=O)Nc2ccc(OCCC)cc2)N(CCCN2CCN(Cc3ccccc3)CC2)C1=S (stereo unspecified)	-20.0	-48.0	-3.0	-1.3	8.5	38.4*	-0.5
CCN(CC)c1ccc2cc(-c3nc(-c4ccc(OC)cc4)cs3)c(=O)oc2c1	-222.6	4.4	6.1	2.4	4.3	42.2*	97.1*
CCC(=O)Nc1nc2cc(OC)ccc2s1	-9.7	12.1	8.9	-0.4	16.8	-17.0	·
CCc1ccccc1N(CC(=O)N1CCN(CC)CC1)S(C)(=O)=O	·	-14.9	·	·	7.1	·	·
Cc1c(CCOC(=O)c2cc([N+](=O)[O-])cc([N+](=O)[O-])c2)sc[n+]1CC(=O)c1ccc(Br)cc1	·	-28.5	-3.1	-1.0	19.8	37.6*	-10.8
CCOC(=O)C(C)Oc1cccc2c(=O)n(CC(=O)NCc3ccccc3)ccc12 (stereo unspecified)	·	-16.5	18.7	-0.2	8.0	37.4*	9.3
SMILES	INS promoter inh	EP2 modulator	S1P4 antag	S1P4 agonist	EP2 antag	S1P3 antag-1	S1P3 antag-2
CN1CCN(/N=C/c2ccc(-c3ccc([N+](=O)[O-])cc3Cl)o2)CC1	-315.8	-45.9	12.5	-0.5	9.3	54.1*	19.8
Cc1cc(NC(=O)c2ccccc2)n(-c2nc3ccccc3[nH]2)n1	27.3	19.7	13.3	0.9	1.2	-2.6	·
COc1ccccc1NC(=O)C1=C(C)NC2=C(C(=O)CC(C)(C)C2)C1c1ccc(Cl)c(Cl)c1 (stereo unspecified)	·	19.7	·	·	3.5	·	·
Cc1cc(C)c(C)c(S(=O)(=O)N2CCN(C(=O)CCC(=O)N3CCOCC3)CC2)c1C	·	25.5	-4.4	-0.5	6.0	31.1*	-9.7
CC(C)C(=O)NC(=S)Nc1ccc(S(=O)(=O)Nc2nccs2)cc1	·	-16.2	-25.8	-0.6	1.6	28.2*	-19.9
O=[N+]([O-])c1c(NCc2ccco2)ccc2nonc12	·	-20.4	-0.3	-0.5	6.9	106.5*	-15.6
COc1cccc(CNC(=O)CCCCCn2c(=S)[nH]c3ccc(N4CCOCC4)cc3c2=O)c1	-20.0	25.2	-16.0	1.3	5.0	63.9*	-13.1
COc1ccc(CN(Cc2ccncc2)C2CC(C)(C)NC(C)(C)C2)cc1O	·	-0.1	·	·	8.8	·	·
S=c1nc(Cc2ccc(Cl)cc2)[nH]c2ccccc12	-174.1	19.4	-6.9	0.1	2.9	5.2	·
CSc1nc(-c2ccccc2)nn1C(=O)c1ccc(Cl)cc1	4.0	33.5	-6.0	0.9	13.9	·	·
CN(C)CCCN1C(=O)c2cccc3c([N+](=O)[O-])ccc(c23)C1=O	i	-66.5	91.7*	3.5	80.1*	33.1*	-0.3
COc1ccc2cc(C#N)c(SCC(=O)Nc3ccccc3N3CCOCC3)nc2c1	·	41.7	·	·	13.3	·	·
COc1ccc(NC(=O)CSc2nnc(Cc3cccs3)n2-c2ccc(C)cc2)cc1	-5.6	13.1	8.8	-2.4	2.8	·	·
COc1ccc(CNC(=O)c2sc3nc4cc(C)ccc4cc3c2N)cc1	·	-58.7	·	·	5.0	·	·
C/C(Cn1nnc2ccccc21)=N\NC(=O)c1cccc(Br)c1	-65.6	11.1	-10.7	-1.9	3.3	28.9*	-6.2
CC(C)(C)c1ccc(C(=O)Nc2cccc3c(=O)[nH][nH]c(=O)c23)cc1	33.3	-2.8	5.0	0.4	10.7	38.4*	5.7
COc1ccccc1NC(=O)N(Cc1cc2ccc(C)cc2[nH]c1=O)C1CCCC1	·	10.6	·	·	6.6	·	·
